Laboratory results from the supplement of paper PMC12340641.
Counter-ions that a name gives are not always drawn.

Each molecule was assayed against IKZF1 (dCK*-IKZF1 fusion in HEK293FT) (UniProt Q13422) (assay: inhibition of IKZF1 HTRF signal (DMSO = 0%, pomalidomide 10 uM = 100%); higher = lower IKZF1 protein level). Settings: compound concentration: 5 uM, overnight (~20 h).
Procedure, shortened: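 After overnight treatment at 37 °C with 5 μM compound in single wells, HEK293FT cells (2000/well, 384-well) stably expressing an IKZF1 fusion were lysed for 30 min at room temperature. A commercial HTRF total-IKZF1 antibody kit was incubated with the lysate overnight, and the time-resolved FRET ratio at 665/620 nm was corrected for background. Data are given as percent inhibition of IKZF1 signal relative, on each plate, to vehicle and a reference degrader, set at 0% and 100% respectively.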

Chain of IKZF1 (dCK*-IKZF1 fusion in HEK293FT) (Q13422 whole entry, looked up, the tested form may be a part): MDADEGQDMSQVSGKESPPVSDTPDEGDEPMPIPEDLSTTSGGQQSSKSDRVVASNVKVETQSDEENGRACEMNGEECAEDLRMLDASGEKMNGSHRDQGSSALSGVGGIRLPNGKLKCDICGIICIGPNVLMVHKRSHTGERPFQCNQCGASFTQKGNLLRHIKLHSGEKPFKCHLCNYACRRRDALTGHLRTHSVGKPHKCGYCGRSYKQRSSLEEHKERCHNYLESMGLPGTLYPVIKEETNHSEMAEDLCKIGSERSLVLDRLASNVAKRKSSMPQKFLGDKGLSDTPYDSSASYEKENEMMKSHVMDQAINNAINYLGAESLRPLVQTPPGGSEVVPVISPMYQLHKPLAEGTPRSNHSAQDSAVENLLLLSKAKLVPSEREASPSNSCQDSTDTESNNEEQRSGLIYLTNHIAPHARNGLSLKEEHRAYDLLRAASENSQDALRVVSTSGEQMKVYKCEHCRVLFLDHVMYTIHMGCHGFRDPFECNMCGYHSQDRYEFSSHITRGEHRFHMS

| Structure (SMILES) | inhibition of IKZF1 HTRF signal |
| --- | --- |
| COc1cc([C@@H]2c3cc4c(cc3[C@@H](O[C@@H]3O[C@@H]5CO[C@@H](C)O[C@H]5[C@H](O)[C@H]3O)[C@H]3COC(=O)[C@H]23)OCO4)cc(OC)c1OP(=O)(O)O [Etoposide phosphate] | -12.6% |
| COC(=O)C1=C(C)NC(C)=C(C(=O)OC(C)C)C1c1cccc2nonc12 (centres undefined) [isradipine] | -28.6% |
| CC1(C)C(=O)N=C2C1=C(O)C(=O)c1ccccc12 | 80% |
| CO[C@H]1CC[C@H](N2C(=O)CNc3ncc(-c4ccc(C(C)(C)O)nc4)nc32)CC1 | -19.1% |
| CN(C)CC(O)Cn1c2ccc(Br)cc2c2cc(Br)ccc21 (centres undefined) [wiskostatin] | -32.4% |
| CCC1/C=C(\C)CC(C)CC(OC)C2OC(O)(C(=O)C(=O)N3CCCCC3C(=O)OC(/C(C)=C/C3CCC(O)C(OC)C3)C(C)C(O)CC1=O)C(C)CC2OC (centres undefined) [Ascomycin (FK520)] | 4.12% |
| CCc1nc(N)nc(N)c1-c1ccc(Cl)cc1 [Pyrimethamine] | -52.5% |
| O=C(Nc1ccc(C(O)(C(F)(F)F)C(F)(F)F)cc1)c1ccc(C(F)(F)F)cc1 | -28.5% |
| FC(F)(F)c1ccccc1-c1cc(C(F)(F)F)c2[nH]c(C3=NOC4(CCCCC4)C3)nc2c1 | 28.1% |
| CCN1CCN(Cc2ccc(-c3cc4c(N[C@H](C)c5ccccc5)ncnc4[nH]3)cc2)CC1 | -37.1% |
| CCCCCCCCCCCCCCCC[N+](C)(C)CCN(Cc1ccc(OC)cc1)c1ncccn1 [thonzonium bromide] | 21% |
| CC[C@@]1(O)C(=O)OCc2c1cc1n(c2=O)Cc2cc3cc(O)ccc3nc2-1 [10-Hydroxycamptothecin] | 38.4% |
| O=C(N/N=C/c1ccccc1O)c1ccccc1O | -40.4% |
| O=[N+]([O-])c1ccc2nc(COCc3nc4ccc([N+](=O)[O-])cc4[nH]3)[nH]c2c1 | -34.1% |
| C[C@H](NCc1ccc(OCc2ccccc2F)cc1)C(N)=O [priralfinamide] | -24% |
| COc1cc([C@@H]2c3cc4c(cc3[C@@H](O[C@@H]3O[C@@H]5COC(c6cccs6)O[C@H]5[C@H](O)[C@H]3O)[C@H]3COC(=O)C23)OCO4)cc(OC)c1O (some centres undefined) [Teniposide] | -45.1% |
| NC(=O)Nc1sc(-c2ccc(F)cc2)cc1C(N)=O | -33.5% |

| Structure (SMILES) | inhibition of IKZF1 HTRF signal |
| --- | --- |
| CCc1c2c(nc3ccc(OC(=O)N4CCC(N5CCCCC5)CC4)cc13)-c1cc3c(c(=O)n1C2)COC(=O)[C@]3(O)CC [irinotecan] | 41.6% |
| CN(C)CCCN1c2ccccc2Sc2ccc(C(F)(F)F)cc21 | -28.3% |
| Clc1ccc(COC(Cn2ccnc2)c2ccc(Cl)cc2Cl)c(Cl)c1 (centres undefined) [Miconazole] | 20.3% |
| CC(=O)Nc1ncc([N+](=O)[O-])s1 | 6.78% |
| Nc1ncn([C@@H]2O[C@H](CO)[C@@H](O)[C@H]2O)c(=O)n1 | -45.6% |
| Clc1ccc(CSC(Cn2ccnc2)c2ccc(Cl)cc2Cl)cc1 (centres undefined) [Sulconazole Nitrate] | -32.3% |
| CN(C)CCN1C(=O)c2cccc3cc(N)cc(c23)C1=O [Amonafide] | 27.6% |
| C=C1/C(=C\C=C2/CCC[C@]3(C)[C@@H]([C@H](C)CCCC(C)(C)O)CC[C@@H]23)C[C@@H](O)C[C@@H]1O [Calcitriol] | -12.4% |
| C=C1/C(=C\C=C2/CCC[C@]3(C)[C@@H]([C@H](C)CCCC(C)(C)O)CC[C@@H]23)C[C@@H](O)C[C@@H]1O [Calcitriol (Rocaltrol)] | 7.56% |
| c1ccc(C(NCCNC(c2ccccc2)c2ccccc2)c2ccccc2)cc1 | -1.32% |
| CCS(=O)(=O)N(C)[C@@H]1c2cc(C#N)ccc2OC(C)(C)[C@H]1O.CCS(=O)(=O)N(C)[C@H]1c2cc(C#N)ccc2OC(C)(C)[C@@H]1O (racemic) [chromanol-(+/-)] | -29.6% |
| O=C1c2ccccc2-c2n[nH]c3cccc1c23 [pyrazolanthrone] | -38.5% |
| CCCCCCCCCCCC1=C(O)C(=O)C=C(O)C1=O [embelin] | -30.8% |
| O=c1n(CC2CO2)c(=O)n(CC2CO2)c(=O)n1CC1CO1 (centres undefined) [Triglycidyl isocyanurate] | 30.6% |
| Cc1cc(C)c(C2=NOC3C4CCC(C4)C23)c(C)c1 (centres undefined) | -34% |
| O=C1Nc2ccc(I)cc2/C1=C/c1cc(Br)c(O)c(Br)c1 | -34.2% |
| COc1cccc2c1C(=O)c1c(O)c3c(c(O)c1C2=O)C[C@@](O)(C(=O)CO)C[C@@H]3O[C@H]1C[C@H](N)[C@@H](O)[C@H](C)O1 [Epirubicin Hydrochloride] | 52.4% |
